Shown are actives, neighbours in structure and some others; about 1.4% of the full set was active somewhere.
MenB inh – blocks the Mycobacterium tuberculosis MenB enzyme; MenB enzyme assay, absorbance read-out; inhibition, % (test concentration not listed); 0.43% of 100,000 active; AID 540299; in the data active = inhibition above about 21%, passing the limit was not always enough
AID504770 – E. coli YBA685 growth inhibition, screen for V. cholerae RctB inhibitors; E. coli YBA685 rctB-dependent plasmid, OD600 growth, 3 h; active compounds read low; z-score (no concentration beside the values); 0.27% of 130,000 active; AID 504770; in the data active = z-score below about -2, passing the limit was not always enough
MbtI inh – blocks the Mycobacterium tuberculosis siderophore enzyme MbtI | P9WFX0 | purified MbtI enzyme, fluorescence intensity read-out | inhibition, % (test concentration not listed) | 0.89% of 100,000 active | AID 493033; in the data active = inhibition mostly above about 56%, no sharp cut-off; inactive = mostly below about 77%
Target sequence (P9WFX0 whole entry, looked up): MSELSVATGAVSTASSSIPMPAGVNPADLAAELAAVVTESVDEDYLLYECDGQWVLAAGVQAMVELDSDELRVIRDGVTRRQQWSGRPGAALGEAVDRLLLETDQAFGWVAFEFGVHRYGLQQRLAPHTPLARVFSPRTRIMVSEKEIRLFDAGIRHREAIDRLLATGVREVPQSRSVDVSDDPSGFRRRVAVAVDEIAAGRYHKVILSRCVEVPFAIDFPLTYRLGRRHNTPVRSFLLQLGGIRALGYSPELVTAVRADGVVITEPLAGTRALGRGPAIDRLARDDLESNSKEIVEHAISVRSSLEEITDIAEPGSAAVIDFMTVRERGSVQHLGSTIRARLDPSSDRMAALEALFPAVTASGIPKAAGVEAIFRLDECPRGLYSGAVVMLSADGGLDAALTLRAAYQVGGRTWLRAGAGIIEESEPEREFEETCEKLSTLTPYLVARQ
PV pol inh – poliovirus RNA polymerase inhibition; poliovirus polymerase elongation, fluorescence polarization; active compounds read low; % elongation, % (compound at 16.7 µg/mL); 0.66% of 150,000 active; AID 588519; in the data active = % elongation below about 90%
Numbers without * were called inactive; nt = not tested or not shown; ! = not active in a repeat.

SMILES	MenB inh	AID504770	MbtI inh	PV pol inh
COC(=O)/C=C1/OC(c2ccccc2)=CC1=O	-25.4	1.65	89.4*	139.0
COc1ccc(-c2nc(CSc3nncn4c3cc3oc(C)cc34)c(C)o2)cc1	nt	nt	nt	107.0
O=C1NC(=S)NC(=O)C1C1CCCCC1	-32.4	-0.8	11.8	104.0
O=C(O)CSC1=NC2CCCCC2N1 (stereo not drawn)	32.5*	-0.55	2.8	99.0
Fc1ccc(COc2cn(-c3ccccc3)nn2)cc1	-9.7	2.6	7.2	101.0
COc1ccccc1NC(=O)CSc1nnc(N)s1	nt	nt	nt	83.0*
O=C(Cn1cnc2ccccc21)NC1CCCC1	32.7*	1.1	4.8	101.0
CCCCCc1ccc(C(=O)CCN(C)C)cc1	-1.6	-0.8	73.0*	103.0
COc1cc2ccc(=O)oc2c(OC2OC(CO)C(O)C(O)C2O)c1O (stereo not drawn)	-36.0	-0.15	nt	103.0
NNC(=O)c1nn(-c2ccccc2)c(=O)c2c(N)scc12	1.1	0.35	40.9	91.0
COC(=O)c1cc(CSc2nc3ccccc3[nH]2)oc1C	-30.9	1.35	-11.0	102.0
COc1ccc(-c2cn3c(n2)sc2cc(C(=O)NCCCN4CCCCC4)ccc23)cc1	nt	nt	nt	90.0*
COc1ccc(Br)cc1CNC(=O)CCn1c(=O)c2cccn2c2cccnc21	-13.7	0.65	-0.7	101.0
O=C1NC2(CCOc3ccccc32)C(=O)N1CC1NS(=O)(=O)N=C2CCCCCN21 (stereo not drawn)	-55.8	-0.95	-7.5	100.0
C/C(=N\NC(=O)c1ccn[nH]1)c1cc(O)ccc1O	-31.0	-0.9	71.2*	104.0
Cc1nc2ccccc2n(CC(=O)Nc2cc(Cl)cc(Cl)c2)c1=O	nt	-0.15	-1.0	100.0
O=c1[nH]c(CSc2ccccn2)nc2ccsc12	-21.8	0.65	96.5*	128.0
Nc1cc(N)c2cc(-c3ccccc3)oc2c1	-28.8	-0.4	116.7	87.0*
CN(C)C(=S)Nc1nc2ccccc2s1	-58.5	1.75	71.3*	100.0
Cc1cc(C)nc(SCc2csc(N)n2)n1	-23.8	-0.4	0.8	98.0
O=c1[nH]c(=S)[nH]nc1Cc1ccc(Cl)c(Cl)c1	-27.4	-0.4	57.8*	102.0
COc1ccc(-c2nnc3sc(C(C)N4C(=O)c5ccccc5C4=O)nn23)cc1 (stereo not drawn)	-11.3	-0.25	5.3	102.0
O=C1c2ccccc2C(=O)C1(O)N1CCOCC1	18.8	0	1.6	34.0*
O=C(COc1ccc(Cl)cc1)OCc1ccc(Br)cc1	nt	0.9	-8.9	99.0
CCN(CC)c1ccc(N)c(C)c1	-3.4	-0.1	98.4*	101.0
SMILES	MenB inh	AID504770	MbtI inh	PV pol inh
Cc1csc2nc(COC(=O)c3ccc(F)cc3)cc(=O)n12	nt	nt	nt	109.0
CCCCNC(=O)CCC(=O)NNc1nc2ccccc2c2nc(C)nn12	nt	nt	nt	81.0*
COc1ccccc1CC(=O)Nc1cccc(NC(C)=O)c1	-1.4	-0.9	nt	99.0
Cc1ccc(NC(=S)Nc2ccccc2C)c(C)c1	-14.8	-0.3	-7.2	104.0
Cc1cc(P(=N)(N2CCOCC2)N2CCOCC2)c(C)n1-c1ccc(I)cc1	-0.2	-0.1	-8.0	100.0
COc1cccc(N2C(=O)/C(=C/C=C/c3ccco3)C(=O)NC2=S)c1	-61.3	-0.8	100.6*	113.0
COc1ccc(F)cc1S(=O)(=O)Nc1cccc(-c2ccc(N3CCCCCC3)nn2)c1	nt	nt	nt	110.0
O=C1c2ccccc2C(=O)C1c1cc(=O)[nH]c2ccccc12	-167.7	-0.65	6.0	87.0*
N#Cc1cccc(NC(=S)NC(=O)c2cccs2)c1	-38.2	2.25	-2.1	104.0
Cc1ccc(C(=O)NC2(O)C(=O)c3ccccc3C2=O)cc1C	nt	-1.55	nt	nt
O=C(NC1(O)C(=O)c2ccccc2C1=O)c1ccccc1	2.2	-0.3	-3.2	67.0*
Cc1ccc(/C=C2/C(=O)/C(=C/c3ccc(C)o3)C3CCC2N3C)o1	-137.9	-1.65	58.5	71.0
CC1(C)c2sc(=O)[nH]c2SC2C(=O)N(c3ccc(Br)cc3)C(=O)C21 (stereo not drawn)	-7.9	0.1	-9.7	100.0
CC(C)(C)NC(=O)Cc1ccccc1	38.4*	-0.6	-15.8	102.0
O=C(NC1(O)C(=O)c2ccccc2C1=O)c1ccccn1	-10.5	0.6	-7.5	54.0*
O=C(CC(SC1CCCCC1)C(=O)O)c1ccc(Br)cc1 (stereo not drawn)	-12.7	1.2	nt	102.0
CCOC(=O)c1ccc(CNC(=O)Cn2nnc(-c3ccc(C)cc3)n2)o1	nt	-0.75	-9.8	nt
COCCNC(=S)N1CCn2c1nc1ccccc12	-2.6	0.1	84.5*	91.0
O=c1[nH]c2ccc(S(=O)(=O)Nc3ccc(O)cc3)cc2[nH]1	6.5	-0.4	-6.0	104.0
O=C(CC(NC1CC1)C(=O)O)c1ccc(Cl)cc1 (stereo not drawn)	34.8*	-0.65	nt	104.0
CCOC(=O)c1cnc2ccccn2c1=O	11.4	1.15	104.7	103.0
C/C(=N\NC(=Nc1ccccc1)c1ccccn1)c1ccccn1	-79.5	1.3	64.5*	99.0
COc1cc(-c2cc(OC)c3c(C)oc(C)c3c(=O)c2)ccc1OC(=O)c1ccc(C)cc1	nt	nt	nt	117.0
COc1ccc(C2=NC(C)(C)N(CC(=O)Nc3cc(OC)cc(OC)c3)C2=O)cc1	nt	nt	nt	110.0
CCc1ccc(C2CC(c3ccccc3)=NN2C(=O)CCCC(=O)O)cc1 (stereo not drawn)	-31.5	0	-5.5	98.0
SMILES	MenB inh	AID504770	MbtI inh	PV pol inh
CCOC(=O)c1cccc(NC(=O)Cc2ccc(NC(=O)N3CCCCc4ccccc43)cc2)c1	nt	nt	nt	21.0*
N=C(N)SCc1csc(N)n1	7.4	-0.45	nt	87.0*
COC(=O)c1ccccc1SC(=O)c1ccc(Cl)c(Cl)c1	-12.5	0	-7.2	96.0
CCC(=O)NC(c1ccco1)c1c(OC(C)=O)ccc2ccccc12 (stereo not drawn)	-2.0	-0.85	-48.3	103.0
CN(C)S(=O)(=O)c1ccc(S(=O)(=O)N2CCC(c3nc4ccccc4s3)CC2)cc1	28.9*	-0.75	2.0	102.0
Cc1ccc(N(CC(=O)Nc2ccc(C)c(Cl)c2)S(=O)(=O)c2cccs2)cc1	nt	nt	nt	89.0*
Cn1cnc(S(=O)(=O)N(Cc2ccccc2)Cc2ccccc2N2CCC(C(=O)O)CC2)c1	3.7	-0.4	-11.8	86.0*
Cc1cc(C)cc(NC(=O)CSCc2cc(=O)c3ccc(C)c(C)c3[nH]2)c1	nt	nt	nt	109.0
COc1ccc2nc(N=C(N)N)nc(C)c2c1	4.5	0.7	nt	65.0*
N#CCn1c(Cc2ccccc2)nc2ccccc2c1=O	47.9*	0.7	13.9	101.0
c1ccc(OCc2nnc3n2N=C(c2ccccc2)CS3)cc1	-41.2	-0.3	84.1*	93.0
Cc1ccc(NC(=O)CSc2nc(C)cc(C)c2C#N)cc1	40.5*	1.05	2.5	98.0
CNC(=O)c1c(C)[nH]c(=S)c(C#N)c1-c1ccco1	-26.4	1.45	98.7*	103.0
COC(=O)c1ccc(NC(=O)C(C)Sc2nc3c(c(=O)[nH]2)CCCC3)cc1 (stereo not drawn)	-6.1	-0.6	81.3*	102.0
CC(C)CNS(=O)(=O)c1ccc2nc(NC(=O)c3ccccn3)sc2c1	-89.0	1.75	68.2*	107.0
Cc1cc(S(=O)(=O)Nc2ccc3[nH]c(=O)sc3c2)ccc1F	nt	nt	nt	99.0
O=C(Sc1ccc(C(F)(F)F)cn1)c1csc(C2COc3ccccc3O2)n1 (stereo not drawn)	-12.3	-1.25	70.7*	102.0
N#Cc1cc(-c2ccc(Cl)cc2)no1	-17.6	-2.55*	-16.1	104.0

Screening data (PubChem)
